Experimental findings from PubChem BioAssay (NCATS) are described below.

Each structure is given as a SMILES string. Values joined by “and” are separate entries in the source; they are usually repeats but may differ in a detail not shown here. Equal values may be shown once. A number with no mark means an inactive call. Records with an inconclusive call do not appear. Active and inactive are the calls of the source. The call rests on the fitted dose curve; in most records, active means well fitted curve in the direction sought with a large enough effect; inconclusive means small, poorly fitted or top-dose-only effect, or another doubt; inactive means no such curve, though single readings can be large; an effect the other way counts as inactive or inconclusive.

The target of experiment [1] is Cytochrome P450 3A4 (Homo sapiens) (UniProt P08684). Kind of experiment: qHTS Assay for Inhibitors and Substrates of Cytochrome P450 3A4 (AID 884). Further: potency means the concentration at half of the fitted maximal effect; nearly all actives have a fitted effect of over 50% in size. The note with it: recombinant CYP3A4, Luciferin-PPXE luminescence; series mostly up to 57.1 µM. In a few lines:
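20 nM human CYP3A4 with 25 uM Luciferin-PPXE (at KM) in 200 mM KPO4, preincubated 10 min with compound; NADPH regeneration started a 60 min RT reaction. Luciferin detected by luminescence, normalized to 57 uM ketoconazole as full inhibition.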
(qHTS replaces the single test concentration by a dilution series.)

Experiment [2] has the same target. Nature of the experiment: qHTS Assay for Activators of Cytochrome P450 3A4 (AID 885). Further: nearly all actives have a fitted effect of over 65% in size. The note with it: recombinant CYP3A4, Luciferin-PPXE luminescence, 60 min; series mostly up to 57.1 µM. The method, boiled down: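 Human CYP3A4 (20 nM) with Luciferin-PPXE at 25 uM (its KM) in 200 mM KPO4; 10 min compound preincubation, then NADPH regeneration and 60 min reaction at RT. Luciferin read by luminescence; normalized to 57 uM ketoconazole full inhibition.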

Cytochrome P450 3A4 (Homo sapiens), sequence (P08684 whole entry, looked up): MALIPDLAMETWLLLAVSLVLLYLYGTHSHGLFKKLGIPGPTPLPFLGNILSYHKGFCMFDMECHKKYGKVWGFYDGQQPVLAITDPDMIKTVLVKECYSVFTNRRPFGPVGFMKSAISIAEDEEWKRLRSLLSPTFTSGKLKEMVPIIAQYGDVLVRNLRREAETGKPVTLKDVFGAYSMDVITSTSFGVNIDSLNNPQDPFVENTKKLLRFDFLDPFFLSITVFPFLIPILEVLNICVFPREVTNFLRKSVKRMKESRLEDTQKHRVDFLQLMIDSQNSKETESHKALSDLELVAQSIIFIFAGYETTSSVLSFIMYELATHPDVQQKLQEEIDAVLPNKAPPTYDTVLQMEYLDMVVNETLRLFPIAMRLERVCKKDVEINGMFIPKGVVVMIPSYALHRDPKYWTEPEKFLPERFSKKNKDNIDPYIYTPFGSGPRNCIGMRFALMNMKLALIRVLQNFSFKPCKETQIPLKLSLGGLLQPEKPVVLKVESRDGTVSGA

Turning to `CCC1=C2CC[C@H]3C(=O)N(C)C(=O)[C@H]3[C@H]2[C@@]2(Cc3ccccc3)C(=NCCOC)OC(=O)N2C1=O`, the Potency in experiment [1] is 10 µM (active). For the same compound, the Potency entry in experiment [2] was “inactive”.
For `O=C(N/N=C1/C[C@@H](O)[C@@H](O)[C@@H]2[C@@H]3C(=O)N(Cc4ccc5c(c4)OCO5)C(=O)[C@H]3CC[C@@H]12)OCc1ccccc1`, the Potency in experiment [1] is 1.26 µM (active). In addition, in experiment [2], the activity change, positive = activation is -74.6% [at 11.4 µM].
Turning to `CNC(=O)[C@@H](Cc1ccccc1)N(C)C(=O)[C@@H](Cc1ccc2ccccc2c1)N(C)C(=O)/C=C/CC(C)(C)N`, the Potency in experiment [1] was 7.94 µM (active). For the same compound, the Potency entry in experiment [2] was “inactive”.
For the compound `COC(=O)[C@H]1C[C@@H]2CC[C@@H](O)C[C@@H]2N1Cc1c(F)cccc1Cl`, in experiment [1], the Potency is 12.6 µM (active). Besides, the Potency result in experiment [2] is “inactive”.
With `COC(=O)C/C=C\[C@@H](C)[C@@H](/C=N\O[C@@H](C)c1cn([C@H](CO)Cc2ccccc2)nn1)OC`, the Potency in experiment [1] is 3.98 µM (active). Further, in experiment [2], the activity change, positive = activation was -56.1% [at 11.4 µM] and -71.3% [at 11.4 µM].
On to `N#Cc1ccc(C23CC4(C2)[C@H](CN(CC2CCCCC2)[C@@H]4c2ccccc2)C3c2ccccc2)cc1` (stereo partly specified), for which, in experiment [1], the Potency was 15.8 µM (active). In addition, the Potency entry in experiment [2] is “inactive”.
On to `C#CCCCO/N=C1/C[C@@H](O)[C@@H](O)[C@@H]2[C@@H]3C(=O)N(Cc4ccccc4)C(=O)[C@H]3CC[C@H]12`, for which the Potency in experiment [1] was 3.98 µM (active). In experiment [2], the activity change, positive = activation is -103% [at 11.4 µM].
In the case of `CCC1=C(OC(=O)N(CC)CC)N2C(=O)OC(=NCC3CC3)[C@]2(Cc2ccccc2)[C@H]2C1=CC[C@H]1C(=O)N(c3ccccc3)C(=O)[C@H]12`, the Potency in experiment [1] is 2.51 µM (active). In experiment [2], the Potency result was “inactive”.
